# Measurements: the antibiotic and cytotoxicity screens of Wong et al. (2023)
# In all, about 39,000 compounds went through this assay and about 3,300 (8.5%) were called active. The full list was thinned out, with actives kept by preference.
# System: HepG2
# Assay: cytotoxicity call (relative viability < 0.9)
# Details: 10 µM
row,Compound,cytotoxicity call
1,COc1ccc(cc1)CN1CC[C@]2(CC1)CN([C@H](CO)c1[nH]c3cc(ccc3c12)OC)C(=O)Nc1ccc(cc1)F,active
2,C[C@H](CO)N1C[C@H](C)[C@@H](CN(C)C(=O)Nc2ccc(C(F)(F)F)cc2)Oc2c(NS(=O)(=O)c3ccc(Cl)cc3)cccc2C1=O,inactive
3,COc1ccc(CN(C)C[C@@H]2OCCCC[C@@H](C)Oc3ccc(NC(=O)Nc4ccc(F)cc4)cc3C(=O)N([C@H](C)CO)C[C@@H]2C)cc1,inactive
4,COc1ccc(S(=O)(=O)Nc2cccc3c2O[C@@H](CN(C)S(=O)(=O)c2cccs2)[C@H](C)CN([C@@H](C)CO)C3=O)cc1,inactive
5,COc1ccc(-n2nc(CCC(=O)N(C)O)cc2-c2ccc(Cl)cc2)cc1,active
6,C[C@@H]1CCCCO[C@@H](CN(C)Cc2ccccc2)[C@@H](C)CN([C@@H](C)CO)C(=O)c2cc(NC(=O)Cc3ccccc3)ccc2O1,inactive
7,C[C@H](CO)N1C[C@H](C)[C@H](CN(C)C(=O)Nc2ccc(C(F)(F)F)cc2)OCCCC[C@H](C)Oc2ccc(NS(=O)(=O)c3ccc(F)cc3)cc2C1=O,inactive
8,Cc1ccc(S(=O)(=O)Nc2ccc3c(c2)C(=O)N([C@H](C)CO)C[C@@H](C)[C@H](CN(C)Cc2ccc(Cl)c(Cl)c2)OCCCC[C@H](C)O3)cc1,active
9,COc1ccc(NC(=O)N(C)C[C@@H]2OCCCC[C@H](C)Oc3ccc(NS(=O)(=O)c4ccccc4)cc3C(=O)N([C@H](C)CO)C[C@H]2C)cc1,inactive
10,COc1ccc(S(=O)(=O)N(C)C[C@@H]2OCCCC[C@@H](C)Oc3ccc(NC(=O)CCC(F)(F)F)cc3C(=O)N([C@H](C)CO)C[C@H]2C)cc1,inactive
11,C#CC1(O)CCC2C3CCc4cc(O)ccc4C3CCC21C (stereo unspecified),active
12,C[C@@H]1CCCCO[C@@H](CN(C)C(=O)C2CCCCC2)[C@@H](C)CN([C@@H](C)CO)C(=O)c2cc(NC(=O)Nc3ccccc3)ccc2O1,active
13,C[C@@H]1CCCCO[C@@H](CN(C)S(=O)(=O)c2ccc(Cl)cc2)[C@H](C)CN([C@H](C)CO)C(=O)c2cc(NS(=O)(=O)c3ccc(F)cc3)ccc2O1,inactive
14,C[C@@H]1CN([C@@H](C)CO)C(=O)c2cc(NC(=O)Cn3cnnn3)ccc2O[C@H]1CN(C)S(=O)(=O)c1ccc(Cl)cc1,inactive
15,C[C@@H]1CN([C@@H](C)CO)C(=O)Cc2cc(NC(=O)CCN3CCOCC3)ccc2O[C@H]1CN(C)Cc1ccncc1,inactive
16,O=C(C[C@H]1C[C@@H]2c3cc(NC(=O)Cc4ccncc4)ccc3O[C@@H]2[C@@H](CO)O1)NCc1ccc2c(c1)OCO2,inactive
17,C[C@H]1CN([C@@H](C)CO)C(=O)c2cccc(NS(=O)(=O)c3ccccc3)c2O[C@H]1CN(C)Cc1ccc(-c2ccccc2)cc1,inactive
18,COC(=O)[C@@H](C)N(C#N)c1nc(C)cc(C)n1,inactive
19,C[C@H](CO)N1C[C@H](C)[C@@H](CN(C)Cc2ccc(Cl)c(Cl)c2)OCCCC[C@H](C)Oc2ccc(NC(=O)c3ccccc3)cc2C1=O,inactive
20,O=c1cc(-c2ccccc2)oc2c(O)c(O)ccc12,active
21,CNC(=O)C[C@@H]1CC[C@@H]2[C@H](COC[C@@H](O)CN2C(=O)c2ccc3c(c2)OCO3)O1,inactive

row,Compound,cytotoxicity call
1,COCC#Cc1ccc2c(c1)O[C@H](CN(C)S(=O)(=O)c1cccc(OC)c1)[C@H](C)CN([C@H](C)CO)S2(=O)=O,inactive
2,O=C(C[C@@H]1CC[C@@H]2[C@H](COC[C@@H](O)CN2C(=O)Nc2ccc(Cl)cc2)O1)NCCc1ccncc1,inactive
3,C[C@@H]1CN([C@@H](C)CO)C(=O)c2cc(NS(=O)(=O)c3cccs3)ccc2O[C@@H](C)CCCCO[C@@H]1CN(C)C(=O)c1ccccc1,inactive
4,C[C@@H]1CCCCO[C@@H](CN(C)Cc2ccc(Cl)c(Cl)c2)[C@@H](C)CN([C@H](C)CO)C(=O)c2cc(NS(C)(=O)=O)ccc2O1,inactive
5,Cc1c(NC(C)C)c(=O)n(-c2ccccc2)n1C.Cl,inactive
6,C[C@@H]1CN([C@H](C)CO)C(=O)c2cc(NC(=O)Nc3ccccc3)ccc2O[C@@H](C)CCCCO[C@H]1CN(C)S(=O)(=O)c1ccc(Cl)cc1,active
7,NC(=O)CCC(N)C(=O)O (stereo unspecified),active
8,CC(C)NC(=O)N(C)C[C@H]1Oc2ccc(NS(=O)(=O)c3ccccc3)cc2C(=O)N([C@@H](C)CO)C[C@H]1C,inactive
9,C[C@H](CO)N1C[C@H](C)[C@@H](CN(C)S(=O)(=O)c2ccc(Cl)cc2)OCCCC[C@H](C)Oc2ccc(NC(=O)NC3CCCCC3)cc2C1=O,active
10,C[C@@H]1CN([C@@H](C)CO)C(=O)c2cc(Br)cnc2O[C@@H]1CN(C)C(=O)CN1CCOCC1,inactive
11,C[C@@H]1CN([C@H](C)CO)C(=O)c2cc(NC(=O)Nc3ccccc3)ccc2O[C@H]1CN(C)Cc1ccc(Oc2ccccc2)cc1,active
12,N[C@H](C(=O)O)c1cc(O)cc(O)c1,inactive
13,O=C(C[C@H]1CC[C@@H](NC(=O)CN2CCOCC2)[C@H](CO)O1)NC1CCC1,inactive
14,COCC#Cc1cnc2c(c1)C(=O)N([C@@H](C)CO)C[C@@H](C)[C@H](CN(C)C(=O)CCN1CCCCC1)O2,inactive
15,C[C@@H]1CN([C@H](C)CO)C(=O)Cc2cc(NS(=O)(=O)c3ccc(F)cc3)ccc2O[C@@H]1CN(C)S(=O)(=O)c1cn(C)cn1,inactive
16,C[C@@H]1CCCCO[C@@H](CN(C)Cc2ccc(C(F)(F)F)cc2)[C@@H](C)CN([C@H](C)CO)C(=O)c2cc(NS(=O)(=O)c3cccs3)ccc2O1,active
17,Cc1noc(C)c1S(=O)(=O)N(C)C[C@H]1OCCCC[C@@H](C)Oc2ccc(NC(=O)Nc3ccc(F)cc3)cc2C(=O)N([C@@H](C)CO)C[C@H]1C,inactive
18,CCc1nc2c(OCC(=O)c3ccc(Cl)cc3Cl)cccn2c1N(C)C(=O)COc1ccccc1,active
19,C[C@H](O)C#Cc1ccc2c(c1)O[C@@H](CN(C)C(=O)c1ccncc1)[C@@H](C)CN([C@H](C)CO)S2(=O)=O,inactive
20,CC(=O)Oc1ccc(C(c2ccc(OC(C)=O)cc2)c2ccccn2)cc1,inactive
